This is an account of results in PubChem BioAssay.

Inconclusive results are not listed. Activity calls are given as the source filed them.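 Rule for the calls, unless noted: active = efflux inhibition above 0.42, the validation set average plus 4 SD; inconclusive = no clear call, values can overlap the other calls; inactive = the rest.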

The nature of assay [1]: yeast TOR pathway RPL19A-GFP modulators, primary screen, cell-based, S. cerevisiae, multiplex flow cytometry (AID 1862; in the data active = percent of DMSO control GFP below about 86%;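 note: lower values mimic rapamycin by blocking the RPL19A rise seen in DMSO cells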). The conditions noted are these: S. cerevisiae RPL19A-GFP strain, flow cytometry fluorescence, 3 h; at 10 µM; stronger effect = lower value.
A short description of assay [2]: modulators of MEP2-GFP levels in yeast, primary screen, S. cerevisiae, multiplex flow cytometry (AID 1867;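 active = GFP response, as percent of the DMSO control, above the screen-wide mean plus 3 SD, about 139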;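 note: median GFP channel fluorescence of barcode-gated MEP2-GFP cells measured by flow cytometry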). The conditions noted are these: S. cerevisiae MEP2-GFP strain, 3 h, at 10 µM, stronger effect = higher value, 100% means same as DMSO wells.
Assay [3] can be described thus: modulators of CIT2-GFP expression in yeast, primary screen, S. cerevisiae, GFP fusion, multiplex flow cytometry (AID 1870;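 active = percent response above a set limit, the screen-wide mean plus 3 SD, cut at about 130% in these data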;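 note: barcoded CIT2-GFP strain pooled with four other GFP strains with rapamycin as positive control; median GFP fluorescence per well over plate mean of DMSO wells so 100% = DMSO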). The conditions noted are these: 3 h, at 10 µM, stronger effect = higher value.
Assay [4] in a line: modulators of LAP4-GFP expression in yeast, primary screen, S. cerevisiae, multiplex flow cytometry (AID 1873;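 active = GFP signal, as percent of the solvent control, above the screen mean plus 3 SD, about 149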). The conditions noted are these: 3 h, at 10 µM, stronger effect = higher value.
The nature of assay [5]: modulators of AGP1-GFP expression in yeast TOR pathway, primary screen, cell-based, multiplex flow cytometry, S. cerevisiae (AID 1887;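 active = GFP signal above the screen-wide mean plus 3 SD, that is over about 124.5% of the solvent control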;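 note: AGP1-GFP fusion strain of S. cerevisiae within a five-strain barcoded multiplex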). To be noted: 3 h, at 10 µM, stronger effect = higher value.
The nature of assay [6]: inhibitors of CD8+ T cell-vesicle binding, pilot screen, LFA-1/ICAM-1 modulator project, MLPCN validation set, flow cytometry (AID 2523;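 active = response below a set limit, under 55% cells CD8-positive and vesicle-bound, and CD8 cells' 90th-percentile brightness under 279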;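 for vesicle binding response: mean PE anti-B7-1 fluorescence of CD8+ cells relative to row control; 100% = QL9-loaded vesicles with DMSO vehicle in the same plate row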). The conditions noted are these: 2C mouse CD8+ T cells, at 7 µM, stronger effect = lower value; double positive events: measured here: CD8+/vesicle+ event percentage.
Assay [7] addresses Integrin beta-1 (Homo sapiens) + Integrin alpha-4 (Homo sapiens) (UniProt P13612+P05556). Put plainly: inhibition of HUTS-21 binding to VLA-4, pilot screen, VLA-4 allosteric modulator project, U937 cells, HUTS-21 mAb, flow cytometry, validation set (AID 2674;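 active = inhibition above 50%, about 3 SD of the validation set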;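 note: antibody binding induced by the VLA-4 ligand LDV present at three times its Kd; 0% = LDV ligand with antibody and no compound and 100% = antibody without LDV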). To be noted: HUTS-21 LIBS mAb binding, at 6.7 µM, stronger effect = higher value, binding induced by LDV ligand.
Assay [8] in a line: superoxide lowering in aged yeast cells, pilot screen, validation compound set (AID 2706;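 active = superoxide response below 65% of plate, a cut near 3 SD across the whole screen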;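 note: yeast exposed to compound for one week at 30 degrees C before staining; 100% = mean of all compound wells on the same plate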). The conditions noted are these: S. cerevisiae aging, superoxide DHE fluorescence; at 10 µM, stronger effect = lower value.
Assay [9] addresses Beta-adrenergic receptor kinase 1 (Homo sapiens) (UniProt P25098). The assay can be described thus: GRK2 binders displacing RNA aptamer, biochemical, validation, human GRK2, bead flow cytometry (AID 488806;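 active = aptamer binding inhibition above 30%, about 3 SD of noise from non-fluorescent compounds; inactive = inhibition at or below 30%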). The conditions noted are these: bead-bound GRK2, FAM-aptamer displacement, at 10 µM, stronger effect = higher value.
The target of assay [10] is AP-2 complex subunit beta (Homo sapiens) (UniProt P63010). The assay can be described thus: inhibitors of arrestin peptide binding to AP2, pilot screen, biochemical, validation set, GST-AP2 beads, flow cytometry (AID 504541;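 active = inhibition above 54%, about 3 SD of non-fluorescent compounds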;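 note: AP2 carries R879A mutation and is captured from E. coli lysate; bead-bound FITC arrestin peptide fluorescence measuring arrestin peptide binding to AP2; 0% = DMSO wells and 100% = excess unlabeled arrestin peptide control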). The conditions noted are these: FITC arrestin peptide, at 10 µM, stronger effect = higher value, AP2 beta2 appendage fragment, R879A mutant.
AP-2 complex subunit beta (Homo sapiens), sequence (P63010 whole entry, looked up, the tested form may be a part, one chain of several): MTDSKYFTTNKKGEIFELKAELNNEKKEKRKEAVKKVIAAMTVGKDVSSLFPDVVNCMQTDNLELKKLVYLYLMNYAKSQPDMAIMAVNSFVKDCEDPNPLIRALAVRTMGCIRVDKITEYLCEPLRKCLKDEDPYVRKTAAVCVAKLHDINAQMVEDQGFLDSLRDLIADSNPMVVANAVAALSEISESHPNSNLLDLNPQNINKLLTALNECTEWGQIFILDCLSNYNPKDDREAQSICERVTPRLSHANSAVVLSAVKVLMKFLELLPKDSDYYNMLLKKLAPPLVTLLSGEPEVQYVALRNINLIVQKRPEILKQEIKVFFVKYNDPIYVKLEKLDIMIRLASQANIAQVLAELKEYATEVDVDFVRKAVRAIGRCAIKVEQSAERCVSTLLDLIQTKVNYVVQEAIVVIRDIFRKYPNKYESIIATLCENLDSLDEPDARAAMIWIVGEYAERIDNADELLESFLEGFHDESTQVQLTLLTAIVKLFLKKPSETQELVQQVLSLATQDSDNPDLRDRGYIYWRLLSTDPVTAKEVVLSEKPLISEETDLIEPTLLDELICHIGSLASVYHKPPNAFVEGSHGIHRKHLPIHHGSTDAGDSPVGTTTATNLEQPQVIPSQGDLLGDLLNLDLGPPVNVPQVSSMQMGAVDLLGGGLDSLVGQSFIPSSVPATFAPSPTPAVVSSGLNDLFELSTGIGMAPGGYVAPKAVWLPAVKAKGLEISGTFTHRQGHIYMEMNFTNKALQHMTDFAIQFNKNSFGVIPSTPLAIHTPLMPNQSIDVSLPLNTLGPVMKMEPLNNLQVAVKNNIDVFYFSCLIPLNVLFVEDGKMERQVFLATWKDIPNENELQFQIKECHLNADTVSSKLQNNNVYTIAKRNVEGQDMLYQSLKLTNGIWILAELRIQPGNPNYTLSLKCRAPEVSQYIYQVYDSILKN
Assay [11] is described as follows: yeast V-ATPase proton transport modulators, S. cerevisiae, pHLuorin, HTS validation (AID 504600; in the data active = response above about 15%;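 note: plate controls were DMSO for no effect and reference compound for full effect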). The conditions noted are these: S. cerevisiae pHLuorin cytosolic pH, at 10 µM, stronger effect = higher value.
In assay [12] the test system is anti-desmoglein-3 scFv antibody binding to human DSG3. Put plainly: inhibitors of anti-DSG3 scFv binding to DSG3, pilot screen, biochemical, validation compound set, bead-based, flow cytometry (AID 588368;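 active = binding below the plate cutoff, the plate median minus 3 SD, with a reading above zero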;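 note: signal is the median channel fluorescence of bead-bound GFP antibody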). The conditions noted are these: Protein G beads, DSG3-Fc, scFv-GFP binding, at 10 µM, stronger effect = lower value.
Assay [13] in a line: inhibitors of fungal efflux pumps CDR1, CDR2, MDR1, pilot screen, validation compound set, multiplex, phenotypic (AID 588506).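 Note: Nile Red retained in cells so higher fluorescence means more efflux inhibition; 0 = negative control wells and 1 = enniatin B 25 µM full block.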 To be noted: S. cerevisiae pump-expressing triplex, Nile Red efflux flow cytometry; at 10 µM; stronger effect = higher value; the pumps come from Candida albicans.
The target in assay [14] is ATP-binding cassette sub-family B member 6 (Homo sapiens) (UniProt Q9NP58). Put plainly: ABCB6 transporter inhibitors, pilot screen, K562-ABCB6 cells, flow cytometry, validation set (AID 588550;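 active = inhibition above the screen-wide mean plus 3 SD, about 51%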;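 note: 0% = DMSO wells and 100% = benzethonium chloride 70 µM positive control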). To be noted: K562-ABCB6 porphyrin accumulation, 1 h, at 10 µM, stronger effect = higher value.
ATP-binding cassette sub-family B member 6 (Homo sapiens), sequence (Q9NP58 whole entry, looked up): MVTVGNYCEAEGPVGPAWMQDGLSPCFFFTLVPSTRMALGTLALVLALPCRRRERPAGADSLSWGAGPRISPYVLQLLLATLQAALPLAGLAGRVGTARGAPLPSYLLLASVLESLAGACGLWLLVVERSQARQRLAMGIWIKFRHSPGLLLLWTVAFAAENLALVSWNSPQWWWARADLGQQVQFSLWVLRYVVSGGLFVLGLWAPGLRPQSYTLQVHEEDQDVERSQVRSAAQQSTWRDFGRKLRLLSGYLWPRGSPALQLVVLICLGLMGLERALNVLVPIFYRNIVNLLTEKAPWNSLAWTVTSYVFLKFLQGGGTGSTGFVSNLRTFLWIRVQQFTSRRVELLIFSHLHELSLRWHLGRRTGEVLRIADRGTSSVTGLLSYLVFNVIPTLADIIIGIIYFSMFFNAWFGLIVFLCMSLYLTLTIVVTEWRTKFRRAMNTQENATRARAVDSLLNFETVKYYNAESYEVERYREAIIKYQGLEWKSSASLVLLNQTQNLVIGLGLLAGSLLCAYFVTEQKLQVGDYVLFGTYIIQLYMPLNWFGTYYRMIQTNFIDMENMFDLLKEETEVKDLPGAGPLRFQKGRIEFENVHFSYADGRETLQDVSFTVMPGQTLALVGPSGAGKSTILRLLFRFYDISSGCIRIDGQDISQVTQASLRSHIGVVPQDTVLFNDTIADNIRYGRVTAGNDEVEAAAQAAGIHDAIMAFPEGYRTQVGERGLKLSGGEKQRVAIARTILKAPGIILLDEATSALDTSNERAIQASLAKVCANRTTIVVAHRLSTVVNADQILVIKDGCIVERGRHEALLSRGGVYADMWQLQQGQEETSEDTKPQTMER
Assay [15] can be described thus: promoters of myeloid differentiation in arrested cells, primary screen, cell-based, GFP/MAC1 double positive, flow cytometry, validation set (AID 588685;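 active = differentiation response of at least 50%, scaled between solvent and reference control, from cells with both markers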;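 note: compound exposure lasts four days before antibody staining and flow analysis; 0% = DMSO wells and 100% = 5 µM fulvestrant positive control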). The conditions noted are these: ER-HoxA9 marrow cells, stronger effect = higher value, normalized: vehicle 0, fulvestrant 100.

Integrin beta-1 (Homo sapiens) + Integrin alpha-4 (Homo sapiens), sequence (P05556 whole entry, looked up): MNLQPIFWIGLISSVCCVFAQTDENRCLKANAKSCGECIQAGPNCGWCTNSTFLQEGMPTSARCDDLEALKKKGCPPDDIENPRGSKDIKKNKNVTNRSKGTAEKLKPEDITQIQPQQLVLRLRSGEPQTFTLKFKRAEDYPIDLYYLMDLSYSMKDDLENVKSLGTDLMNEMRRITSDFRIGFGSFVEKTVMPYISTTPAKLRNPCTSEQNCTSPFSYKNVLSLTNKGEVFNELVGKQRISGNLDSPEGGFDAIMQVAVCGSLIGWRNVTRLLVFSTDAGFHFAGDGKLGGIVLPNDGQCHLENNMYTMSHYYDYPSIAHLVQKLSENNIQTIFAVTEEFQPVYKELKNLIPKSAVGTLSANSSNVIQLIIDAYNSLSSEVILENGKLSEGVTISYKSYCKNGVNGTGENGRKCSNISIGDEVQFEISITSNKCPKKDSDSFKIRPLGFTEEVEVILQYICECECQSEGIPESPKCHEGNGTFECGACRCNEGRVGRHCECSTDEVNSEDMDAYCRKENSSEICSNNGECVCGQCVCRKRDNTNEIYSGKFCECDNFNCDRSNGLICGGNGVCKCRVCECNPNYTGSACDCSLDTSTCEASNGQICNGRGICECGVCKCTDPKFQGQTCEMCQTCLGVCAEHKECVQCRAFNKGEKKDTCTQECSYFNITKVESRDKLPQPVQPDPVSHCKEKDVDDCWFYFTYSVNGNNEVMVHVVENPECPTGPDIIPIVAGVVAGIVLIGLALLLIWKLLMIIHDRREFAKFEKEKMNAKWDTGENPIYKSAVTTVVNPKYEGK
Integrin beta-1 (Homo sapiens) + Integrin alpha-4 (Homo sapiens), sequence (P13612 whole entry, looked up): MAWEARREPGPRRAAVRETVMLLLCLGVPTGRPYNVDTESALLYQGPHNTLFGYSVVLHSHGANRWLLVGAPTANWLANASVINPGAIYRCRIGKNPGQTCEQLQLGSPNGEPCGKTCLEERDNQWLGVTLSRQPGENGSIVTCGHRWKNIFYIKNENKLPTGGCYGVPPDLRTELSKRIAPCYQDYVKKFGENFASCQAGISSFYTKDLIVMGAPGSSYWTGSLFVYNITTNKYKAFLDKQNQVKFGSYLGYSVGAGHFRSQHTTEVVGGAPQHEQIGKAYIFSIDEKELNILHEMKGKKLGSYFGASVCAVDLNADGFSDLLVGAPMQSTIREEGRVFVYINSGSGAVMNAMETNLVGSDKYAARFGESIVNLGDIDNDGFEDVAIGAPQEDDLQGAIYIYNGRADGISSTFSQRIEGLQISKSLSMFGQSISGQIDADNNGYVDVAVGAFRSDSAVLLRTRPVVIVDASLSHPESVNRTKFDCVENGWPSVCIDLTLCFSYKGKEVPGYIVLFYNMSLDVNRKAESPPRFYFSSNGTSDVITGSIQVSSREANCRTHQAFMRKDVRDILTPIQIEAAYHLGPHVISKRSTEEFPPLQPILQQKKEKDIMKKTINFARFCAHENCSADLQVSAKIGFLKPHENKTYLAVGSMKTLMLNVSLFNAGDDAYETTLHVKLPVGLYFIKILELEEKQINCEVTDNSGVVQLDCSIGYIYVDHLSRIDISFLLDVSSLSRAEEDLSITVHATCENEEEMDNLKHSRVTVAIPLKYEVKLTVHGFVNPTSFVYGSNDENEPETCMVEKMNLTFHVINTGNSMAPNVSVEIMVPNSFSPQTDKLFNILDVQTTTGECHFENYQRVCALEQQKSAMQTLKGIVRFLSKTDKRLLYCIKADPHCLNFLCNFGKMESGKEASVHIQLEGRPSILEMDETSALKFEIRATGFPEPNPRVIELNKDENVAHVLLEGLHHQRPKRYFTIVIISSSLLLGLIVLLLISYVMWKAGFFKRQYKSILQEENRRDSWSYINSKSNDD
Beta-adrenergic receptor kinase 1 (Homo sapiens), sequence (P25098 whole entry, looked up): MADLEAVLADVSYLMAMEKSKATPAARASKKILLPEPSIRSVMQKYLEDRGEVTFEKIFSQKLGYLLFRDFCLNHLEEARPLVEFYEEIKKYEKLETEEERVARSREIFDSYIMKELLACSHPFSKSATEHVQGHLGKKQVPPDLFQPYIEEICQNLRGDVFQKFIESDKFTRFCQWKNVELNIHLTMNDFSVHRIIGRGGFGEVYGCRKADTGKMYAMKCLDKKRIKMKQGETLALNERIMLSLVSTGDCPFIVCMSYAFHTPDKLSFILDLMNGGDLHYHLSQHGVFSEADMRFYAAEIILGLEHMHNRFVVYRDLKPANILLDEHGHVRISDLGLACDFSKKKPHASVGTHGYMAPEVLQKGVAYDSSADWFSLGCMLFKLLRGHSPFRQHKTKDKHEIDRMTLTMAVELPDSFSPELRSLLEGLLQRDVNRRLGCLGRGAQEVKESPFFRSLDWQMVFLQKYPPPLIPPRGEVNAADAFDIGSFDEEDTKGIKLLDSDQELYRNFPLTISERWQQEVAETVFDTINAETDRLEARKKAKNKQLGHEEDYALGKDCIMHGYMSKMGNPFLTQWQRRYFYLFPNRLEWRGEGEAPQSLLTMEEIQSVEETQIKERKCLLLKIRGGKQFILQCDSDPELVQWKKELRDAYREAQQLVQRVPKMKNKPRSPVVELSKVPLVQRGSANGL

For the compound `Nc1ccc(N)c(C(=O)O)c1`, the percent of DMSO control GFP in [1] is 100% (inactive). For the same compound, the GFP response vs DMSO in [2] is 99.9% (inactive); in [4], 85.3% (inactive). Further, in assay [3], the percent response of DMSO control was 110% (inactive). In assay [5], the GFP response, % of DMSO was 90.3% (inactive). The compound also yielded a double positive events in assay [6] of 50%. Further, the vesicle binding response in [6] was 122% (inactive). The inhibition was -3.04% (inactive) in assay [7], 92.2% (active) in assay [10] and 8% (inactive) in [14]. Also, in assay [8], the superoxide response (% of plate) is 79% (inactive). Also, the aptamer binding inhibition in assay [9] was 92% (active). Also, the response in assay [11] is -0.99% (inactive). Besides, the binding (% of control) in [12] is 2.29% (active). Also, the efflux inhibition (fraction of control) in assay [13] is -0.24 (inactive). For the same compound, the differentiation response in assay [15] is -5.05% (inactive).
Consider `CC(C)[N+]1(C)[C@@H]2CC[C@H]1CC(OC(=O)C(CO)c1ccccc1)C2` (stereo not given in full), for which the percent of DMSO control GFP in assay [1] is 101% (inactive). Moreover, the GFP response vs DMSO in assay [2] was 95.9% (inactive); in assay [4], 101% (inactive). In addition, the percent response of DMSO control in assay [3] is 102% (inactive). The GFP response, % of DMSO in [5] was 104% (inactive). Moreover, the double positive events in assay [6] stood at 53.4%. Further, the vesicle binding response in assay [6] was 158% (inactive). The inhibition was 27.7% (inactive) in [7], 7.81% (inactive) in assay [10] and 11% (inactive) in assay [14]. The superoxide response (% of plate) in assay [8] is 94.6% (inactive). In [9], the aptamer binding inhibition is -2% (inactive). For the same compound, the response in assay [11] was 2.53% (inactive). The binding (% of control) in assay [12] is 102% (inactive). In addition, in assay [13], the efflux inhibition (fraction of control) was -0.12 (inactive). In assay [15], the differentiation response was -9.89% (inactive).
Take `OC(CCN1CCCCC1)(c1ccccc1)C1CCCCC1` (stereo not given): in assay [1], the percent of DMSO control GFP was 107% (inactive). Besides, the GFP response vs DMSO was 102% (inactive) in [2] and 106% (inactive) in assay [4]. Moreover, the percent response of DMSO control in assay [3] is 108% (inactive). Moreover, in assay [5], the GFP response, % of DMSO was 105% (inactive). Further, in assay [6], the double positive events was 40.6%. Moreover, the vesicle binding response in [6] is 185% (inactive). Further, the inhibition is 0% (inactive) in assay [7], -9.7% (inactive) in assay [10] and 5% (inactive) in assay [14]. Besides, in [8], the superoxide response (% of plate) was 97.3% (inactive). Further, the aptamer binding inhibition in [9] was -3% (inactive). Further, in assay [11], the response is -2.57% (inactive). Besides, the binding (% of control) in [12] is 108% (inactive). In addition, the efflux inhibition (fraction of control) in assay [13] is -0.05 (inactive). Moreover, in assay [15], the differentiation response was -8.27% (inactive).
As for `CC[C@]1(O)C[C@@H]2CN(CCc3c([nH]c4ccccc34)[C@@](C(=O)OC)(c3cc4c(cc3OC)N(C)[C@H]3[C@@](O)(C(=O)OC)[C@H](OC(C)=O)[C@]5(CC)C=CCN6CC[C@]43[C@@H]65)C2)C1`, in assay [1], the percent of DMSO control GFP is 102% (inactive). For the same compound, the GFP response vs DMSO is 101% (inactive) in [2] and 92.3% (inactive) in assay [4]. Also, the percent response of DMSO control in assay [3] was 101% (inactive). Further, the GFP response, % of DMSO in assay [5] was 99% (inactive). The compound further showed a double positive events in assay [6] of 55.4%. In assay [6], the vesicle binding response was 153% (inactive). Further, the inhibition in [7] is 23.1% (inactive); in assay [10], -7.9% (inactive); in assay [14] it was 8% (inactive). The superoxide response (% of plate) in assay [8] is 86.7% (inactive). Besides, the aptamer binding inhibition in [9] is -13% (inactive). In addition, in assay [11], the response was 1.26% (inactive). For the same compound, the binding (% of control) in assay [12] was 111% (inactive). Besides, in assay [13], the efflux inhibition (fraction of control) was 0.59 (active). Further, the differentiation response in assay [15] is 3.03% (inactive).
On to `Cc1ccc(C(CC(=O)NCc2ccco2)c2ccc(OC(C)C)cc2)cc1` (stereo not given), for which the percent of DMSO control GFP in assay [1] was 99.8% (inactive). The GFP response vs DMSO in assay [2] is 106% (inactive); in assay [4] it was 103% (inactive). Besides, in assay [3], the percent response of DMSO control was 96.9% (inactive). In [5], the GFP response, % of DMSO is 96.9% (inactive). In [6], the double positive events is 60.4%. Moreover, the vesicle binding response in assay [6] is 165% (inactive). The inhibition is -138% (inactive) in assay [7], 37.9% (inactive) in [10] and 12% (inactive) in [14]. The superoxide response (% of plate) in assay [8] is 103% (inactive). For the same compound, the aptamer binding inhibition in assay [9] is 2% (inactive). Also, the response in assay [11] is -2.51% (inactive). Besides, the binding (% of control) in assay [12] is 97.7% (inactive). Besides, in assay [13], the efflux inhibition (fraction of control) is 0.67 (active). Further, in [15], the differentiation response is -6.66% (inactive).
